# Records with an inconclusive call do not appear. A call without a number means that no potency is given here. Active and inactive are the calls of the source. Unless noted, calls follow the shape of the dose curve; as a rule, active = well fitted curve in the direction sought with a large enough effect; inconclusive = small, poorly fitted or top-dose-only effect, or another doubt; inactive = no such curve, though single readings can be large; an effect the other way counts as inactive or inconclusive.
# Experiments:
# [1] = molecular target: Glutathione peroxidase 1 (Homo sapiens) (UniProt P07203); test: Primary qHTS Assay for Inhibitors of Recombinant Selenoprotein Glutathione Peroxidase 1 (GPX1) (AID 1845191); also: nearly all actives have a fitted effect of over 65% in size; also: potency is read from the fitted curve at half-maximal effect
# Sequence of Glutathione peroxidase 1 (Homo sapiens) (P07203 whole entry, looked up): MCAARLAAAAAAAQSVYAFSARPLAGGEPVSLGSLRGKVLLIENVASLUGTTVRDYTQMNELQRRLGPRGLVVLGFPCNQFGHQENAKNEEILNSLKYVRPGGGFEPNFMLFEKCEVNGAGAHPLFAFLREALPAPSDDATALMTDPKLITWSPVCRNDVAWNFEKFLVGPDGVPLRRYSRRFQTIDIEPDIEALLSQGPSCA
# How it was run: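 10 nM GPX1 + cpd, 30 min RT; start w/ 1 mM GSH, 0.5 mM cumene hydroperoxide, 0.5 mM NADPH, 100 nM GR, 0.01% BSA; buffer 50 mM Tris-HCl pH 7.5, 2 mM EDTA, 150 mM NaCl; Fl 340/450, 0 & 15 min.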
# [2] = molecular target: Phospholipid hydroperoxide glutathione peroxidase GPX4 (Homo sapiens) (UniProt P36969); test: Primary qHTS Assay for Inhibitors of Recombinant Selenoprotein Glutathione Peroxidase 4 (GPX4) (AID 1845192); also: nearly all actives have a fitted effect of over 65% in size; also: potency is read from the fitted curve at half-maximal effect; as to activity change, negative = inhibition: series mostly up to about 50 µM
# Sequence of Phospholipid hydroperoxide glutathione peroxidase GPX4 (Homo sapiens) (P36969 whole entry, looked up): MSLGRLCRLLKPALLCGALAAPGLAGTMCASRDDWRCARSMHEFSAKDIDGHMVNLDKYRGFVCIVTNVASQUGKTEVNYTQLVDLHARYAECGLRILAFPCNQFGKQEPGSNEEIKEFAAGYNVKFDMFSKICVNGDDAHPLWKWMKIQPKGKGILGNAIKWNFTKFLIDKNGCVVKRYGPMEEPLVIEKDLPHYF
# How it was run: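 NADPH consumption, followed by fluorescence at 340/450 nm between 0 and 15 min, reports GPX4 activity via coupled glutathione reductase (100 nM). Enzyme 200 nM was pre-exposed to compound 30 min; 0.5 mM cumene hydroperoxide and 1 mM GSH served as substrates.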
# [3] = qHTS drug screen for cell cycle checkpoint inhibitors in PARPi-resistant BRCA-mutant ovarian cancer cell lines. (AID 1963452; calls by dose curve); conditions: PEO1/OlaR viability, CellTiter-Glo luminescence, 96 h, stronger effect = lower value
# How it was run: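 PEO1, PEO4 and PEO1/OlaR ovarian cancer cells, 600 per well, exposed 96 h at 37C to a dilution series. Viability read by CellTiter-Glo luminescence, normalized to DMSO and empty wells; activity summarized as Z-AUC.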
# [4] = molecular target: Luciferin 4-monooxygenase (Photinus pyralis) (UniProt P08659); test: Primary firefly luciferase (FLuc) qHTS assay for identification of artifact compounds. (AID 1845220); conditions: outcome: dose series up to 54.1 µM; also: series mostly up to about 54 µM; nearly all actives have a fitted effect of over 60% in size
# How it was run: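 FLuc 10 nM; luciferin 10 uM; ATP 10 uM; Tris-acetate pH 7.6, Mg-acetate 10 mM; 15 min RT preincubation; 5 min reaction; luminescence.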
# [5] = Primary fluorescence-based thiol-reactive (MSTI) qHTS assay for identification of artifact compounds. (AID 1845221);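 also: series mostly up to about 54 µM; thiol-reactive compounds lower the probe fluorescence signal; nearly all actives have a fitted effect of over 65% in size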
# How it was run: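 A multi-concentration qHTS design tested compounds against 4 uM MSTI, pH 7.4 phosphate-buffered saline. Plates were protected from light for 1 h at room temperature before imaging fluorescence.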
# [6] = system: Nanoluciferase (engineered Oplophorus gracilirostris luciferase); test: Primary Nanoluciferase (NLuc) qHTS assay for identification of artifact compounds. (AID 1845222);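 also: NLuc secreted into diluted conditioned medium of S16 cells; series mostly up to about 54 µM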
# How it was run: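 NLuc from S16 cell medium (1:55) plus test compounds, 15 min, room temperature. Luminescence after Nano-Glo (1:100) addition, 5 min.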
# [7] = Primary redox qHTS assay for identification of artifact compounds. (AID 1845223)
# How it was run: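 Amplex Red (25 uM) and HRP (250 mU/mL) in HBSS, with compounds for 15 min, then 250 uM DTT for 30 min, room temperature, dark. Fluorescence 525/598 nm read; normalized to DMSO and 10 uM DA3003; Hill fit.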
# [8] = measured here: PEO1 parental Z-AUC
smiles,measurement,setting,value
CO/N=C(\C(=O)N[C@@H]1C(=O)N2C(C(=O)O)=C(C[N+]3(C)CCCC3)CS[C@H]12)c1csc(N)n1,Potency,[1],11.4 µM (active)
same,Potency,[2],17.8 µM (active)
CC1CCCCN1CCCOC(=O)c1ccccc1 (configuration not stated),Potency,[1],inactive
same,Potency,[2],inactive
CNC(=O)OCc1cccc(COC(=O)NC)n1,Potency,[1],inactive
same,Potency,[2],inactive
Cc1ncc(C[n+]2csc(CCOP(=O)(O)OP(=O)(O)O)c2C)c(N)n1,"activity, negative = inhibition",[1],-4.18% [at 0.4 µM] (inactive)
same,"activity change, negative = inhibition",[2],-9.41% [at 0.409 µM] (inactive)
C=C[C@]1(C)C[C@@H](OC(=O)CSCCN(CC)CC)[C@]2(C)[C@H](C)CC[C@]3(CCC(=O)[C@H]32)[C@@H](C)[C@@H]1O,Potency,[1],inactive
same,Potency,[2],inactive
CC1=C(/C=C/C(C)=C/C=C/C(C)=C/C=C/C=C(C)/C=C/C=C(C)/C=C/C2=C(C)C[C@@H](O)CC2(C)C)C(C)(C)C[C@H](O)C1,Potency,[1],inactive
same,Potency,[2],inactive
CCN(CC)CCOC(=O)c1cccnc1,Potency,[1],inactive
same,Potency,[2],inactive
CC(C)(C)c1ccc2c(S(=O)(=O)O)c(C(C)(C)C)ccc2c1,Potency,[1],inactive
same,Potency,[2],12.6 µM (active)
CC(CN(C)C)CN1c2ccccc2Sc2ccc(C(F)(F)F)cc21 (configuration not stated),Potency,[1],inactive
same,Potency,[2],inactive
CCCCCCCCCCCCCCCCCCCCCC(=O)Nc1ccn([C@@H]2O[C@H](CO)[C@@H](O)[C@@H]2O)c(=O)n1,Potency,[1],inactive
same,Potency,[2],inactive
CS(=O)(=O)OCC(O)C(O)COS(C)(=O)=O (configuration not stated),Potency,[1],inactive
same,Potency,[2],inactive
CC(C)CCCC(C)NC(C)C (configuration not stated),Potency,[1],inactive
same,Potency,[2],inactive
CO[C@@H]1[C@H](OC(=O)/C=C/C=C/C=C/C=C/C(=O)O)CC[C@]2(CO2)[C@H]1[C@@]1(C)O[C@@H]1CC=C(C)C,Potency,[1],inactive
same,Potency,[2],14.1 µM (active)
COc1ccc2c(=O)c(C)c(-c3ccccc3)oc2c1CN(C)C,Potency,[1],inactive
same,Potency,[2],inactive
Cc1ncc(COP(=O)(O)O)c(CN)c1O,Potency,[1],inactive
same,Potency,[2],inactive
CCCCC(CC)CCC(CC(C)C)OS(=O)(=O)O (configuration not stated),Potency,[1],inactive
same,Potency,[2],10 µM (active)
Cc1nc(NS(=O)(=O)c2ccc(N)cc2)nc(C)c1Br,Potency,[1],inactive
same,Potency,[2],inactive
CC(C)C[C@H](NC(=O)[C@@H](COC(C)(C)C)NC(=O)[C@H](Cc1ccc(O)cc1)NC(=O)[C@H](CO)NC(=O)[C@H](Cc1c[nH]c2ccccc12)NC(=O)[C@H](Cc1cnc[nH]1)NC(=O)[C@@H]1CCC(=O)N1)C(=O)N[C@@H](CCCN=C(N)N)C(=O)N1CCC[C@H]1C(=O)NNC(N)=O,Potency,[1],inactive
same,Potency,[2],inactive
O=C1c2ccccc2C(=O)c2c1ccc(O)c2O,Potency,[1],inactive
same,Potency,[2],inactive
O=C1[O][Bi][O]c2ccccc21,outcome,[1],inactive [at 0.4 µM]
same,outcome,[2],inactive [at 0.409 µM]
O=C(O)c1ccc(NC(=O)[C@H](Cc2ccc(O)cc2)NC(=O)c2ccccc2)cc1,Potency,[1],inactive
same,Potency,[2],inactive
CCC(Oc1ccccc1)C(=O)N[C@@H]1C(=O)N2[C@@H]1SC(C)(C)[C@@H]2C(=O)O (some centres not stated),Potency,[1],inactive
same,Potency,[2],31.6 µM (active)
CN(C)CCOc1ccc(/C(=C(/CCCl)c2ccccc2)c2ccccc2)cc1,Potency,[1],inactive
same,Potency,[2],inactive
same,Z-AUC,[3],0.623 (inactive)
same,Z-AUC,[3]; [8],0.97
same,Z-AUC,[3]; measured here: PEO4 Z-AUC,0.656
CO[C@H]1C[C@@H]2CC[C@@H](C)[C@@](O)(O2)C(=O)C(=O)N2CCCC[C@H]2C(=O)O[C@H]([C@H](C)C[C@@H]2CC[C@@H](OC(=O)C(C)(CO)CO)[C@H](OC)C2)CC(=O)[C@H](C)/C=C(\C)[C@@H](O)[C@@H](OC)C(=O)[C@H](C)C[C@H](C)/C=C/C=C/C=C/1C,Potency,[1],inactive
same,Potency,[2],inactive
same,outcome,[4],inactive
same,outcome,[5],inactive
same,outcome,[6],inactive
same,outcome,[7],inactive
same,Z-AUC,[3],-1.22 (inactive)
same,Z-AUC,[3]; [8],-1.04
same,Z-AUC,[3]; measured here: PEO4 Z-AUC,-0.64
CO[C@H]1O[C@@H]2O[C@@]3(C)CC[C@H]4[C@H](C)CC[C@@H]([C@H]1C)[C@@]24OO3,Potency,[1],inactive
same,Potency,[2],inactive
same,Z-AUC,[3],-0.105 (inactive)
same,Z-AUC,[3]; [8],0.613
same,Z-AUC,[3]; measured here: PEO4 Z-AUC,0.87
Cc1cc(-c2ccc(N=Nc3c(S(=O)(=O)O)cc4cc(S(=O)(=O)O)cc(N)c4c3O)c(C)c2)ccc1N=Nc1c(S(=O)(=O)O)cc2cc(S(=O)(=O)O)cc(N)c2c1O,Potency,[1],inactive
same,Potency,[2],inactive
CCCCC[C@H](O)/C=C/[C@H]1[C@H](O)CC(=O)[C@@H]1CCCCCCC(=O)O,Potency,[1],inactive
same,Potency,[2],inactive
same,Z-AUC,[3],-0.83 (inactive)
same,Z-AUC,[3]; [8],-0.667
same,Z-AUC,[3]; measured here: PEO4 Z-AUC,-0.531
NC[C@H]1O[C@H](O[C@H]2[C@H](O)[C@@H](O[C@H]3O[C@H](CO)[C@@H](O)[C@H](N)[C@H]3O)[C@H](N)C[C@@H]2N)[C@H](O)[C@@H](O)[C@@H]1O,outcome,[1],inactive [at 4.49 µM]
same,outcome,[2],inactive [at 4.52 µM]
CNC(=O)C[C@@H](N)C(=O)N[C@@H](C(=O)N[C@@H]1C(=O)N2[C@@H]1SC(C)(C)[C@@H]2C(=O)O)c1ccc(O)cc1,Potency,[1],inactive
same,Potency,[2],inactive
CC(CC=O)CCCC(C)(C)O (configuration not stated),Potency,[1],inactive
same,Potency,[2],inactive
O=C(CCCN1CCC(C(=O)c2ccc(F)cc2)CC1)c1ccc(F)cc1,Potency,[1],inactive
same,Potency,[2],inactive
C[C@H]1O[C@@H](O[C@H]2[C@@H](O)C[C@H](O[C@H]3[C@@H](O)C[C@H](O[C@H]4CC[C@@]5(C)[C@H](CC[C@@H]6[C@@H]5C[C@@H](O)[C@]5(C)[C@@H](C7=CC(=O)OC7)CC[C@]65O)C4)O[C@@H]3C)O[C@@H]2C)C[C@H](O)[C@@H]1O,Potency,[1],inactive
same,Potency,[2],inactive
same,outcome,[4],inactive
same,outcome,[5],inactive
same,outcome,[6],inactive
same,outcome,[7],inactive
same,Z-AUC,[3],-1.16 (inactive)
same,Z-AUC,[3]; [8],-1.92
same,Z-AUC,[3]; measured here: PEO4 Z-AUC,-1.33

# — PubChem BioAssay (NCATS)
